# Bioassay records from PubChem.
# Compounds with a hit are over-represented: about 13% of the library has one in this group of screens.
# G9a block: qHTS Assay for Inhibitors of Histone Lysine Methyltransferase G9a. AID 504332, 2011. Histone-lysine N-methyltransferase EHMT2 (Homo sapiens), Q96KQ7. Potency, µM (series often up to 102 µM), for inactives: top-dose activity, negative = inhibition, hits mostly inhibitors. actives 8.8% (n = 350,000). G9a H3K9 monomethylation, AlphaScreen, 2 h; further: potency means the concentration at half of the fitted maximal effect; on the % scale 0 is the no-effect control and ±100 the full control effect; nearly all actives have a fitted effect of over 75% in size
# Target sequence (Q96KQ7 913-1193 limits assumed): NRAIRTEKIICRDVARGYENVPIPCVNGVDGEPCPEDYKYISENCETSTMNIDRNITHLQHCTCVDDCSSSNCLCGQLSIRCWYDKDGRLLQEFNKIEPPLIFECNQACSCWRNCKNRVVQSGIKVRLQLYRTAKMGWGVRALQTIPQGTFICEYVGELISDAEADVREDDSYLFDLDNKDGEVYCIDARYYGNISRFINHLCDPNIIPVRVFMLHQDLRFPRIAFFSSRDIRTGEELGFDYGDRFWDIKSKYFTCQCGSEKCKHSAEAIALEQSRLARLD
#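 AlphaScreen read-out: biotin-H3K9 peptide (500 nM) methylation by 20 nM enzyme with 20 uM SAM, 2 h at room temperature after 15 min compound preincubation; anti-monomethyl H3K9 antibody plus donor/acceptor beads, 10 min dark.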
# miR-21 act: qHTS Assay for Modulators of miRNAs and/orActivators of miR-21; HeLa miR-21 FLuc reporter, luciferase, 48 h; 340,000 tested, under 10 active; Potency, µM (highest dose often 38.3 µM), for the others: at the top dose activity change, positive = activation, most hits filed as activators;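 further: % of control where 0% means no effect; miR-21 action dims this reporter so a rising signal means less miR-21 action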
#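 Using DMEM plus 10% FBS, HeLa miR-21-FLuc cells are incubated with test compounds (final up to about 40uM) for 48 hours; firefly luciferase signal is then imaged following reagent-mediated lysis.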
# ALDH1A1 inh: qHTS Assay for Inhibitors of Aldehyde Dehydrogenase 1 (ALDH1A1); Aldehyde dehydrogenase 1A1 (Homo sapiens), P00352; Purified ALDH1A1, NADH fluorescence, propionaldehyde substrate; Potency, µM (series often up to 75.3 µM), for inactives: at the top dose activity, negative = inhibition, usual class: inhibitors; actives 7.3% (n = 220,000); active means well fitted inhibition curve with a large enough effect, not every such curve was filed as active; inconclusive means small, poorly fitted or top-dose-only effect, or another doubt; inactive means no such curve, though single readings can be large or run the other way;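 further: potency means the concentration at half of the fitted maximal effect; plate controls were no enzyme wells and a reference inhibitor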
# Target sequence (P00352 whole entry, looked up): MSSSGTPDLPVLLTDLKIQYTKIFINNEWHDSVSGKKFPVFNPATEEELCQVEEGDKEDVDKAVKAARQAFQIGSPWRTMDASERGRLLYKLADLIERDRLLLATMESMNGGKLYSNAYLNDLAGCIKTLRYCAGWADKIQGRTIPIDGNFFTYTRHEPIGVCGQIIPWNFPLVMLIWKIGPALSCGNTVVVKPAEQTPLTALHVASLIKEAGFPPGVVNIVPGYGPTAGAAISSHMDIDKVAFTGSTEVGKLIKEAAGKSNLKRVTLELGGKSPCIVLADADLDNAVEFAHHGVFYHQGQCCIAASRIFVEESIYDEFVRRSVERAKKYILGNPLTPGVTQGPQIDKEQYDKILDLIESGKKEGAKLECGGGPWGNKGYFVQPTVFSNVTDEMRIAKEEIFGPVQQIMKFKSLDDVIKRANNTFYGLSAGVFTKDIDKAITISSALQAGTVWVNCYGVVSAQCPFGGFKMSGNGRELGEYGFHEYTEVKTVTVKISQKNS
# Lamin A splicing: qHTS Assay for Modulators of Lamin A Splicing. HeLa LMNA splicing GFP/RFP minigene ratio, 48 h. Potency, µM (top dose mostly 46.1 µM), for the others: at the top dose ratio change, negative = inhibition, actives largely listed as inhibitors. actives 0.01% (n = 200,000); active means well fitted inhibition curve with a large enough effect in the signal ratio, with a control signal flat, not every such curve was filed as active; inconclusive means small, poorly fitted or top-dose-only effect, or effect the other way, or a change in a side signal; the % refers to the signal ratio; further: potency means the concentration at half of the fitted maximal effect; on the % scale 0 is the no-effect control and ±100 the full control effect
#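 S3 HeLa cells stably expressing lamin A-EGFP splicing minigene plus DsRed2, 600 cells/well, 48 h compound exposure at 37C. Laser-scanning cytometry; analysed as GFP (500-530 nm)/RFP (575-640 nm) total intensity ratio; 0.5% DMSO vehicle.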
# JMJD2E inh: qHTS Assay for Inhibitors of Human Jumonji Domain Containing 2E (JMJD2E); Lysine-specific demethylase 4E (Homo sapiens), B2RXH2; JMJD2E catalytic domain, FDH-coupled NADH fluorescence (FDH is formaldehyde dehydrogenase); Potency, µM (top dose mostly 57.1 µM), for the others: top-dose activity change, negative = inhibition, actives largely listed as inhibitors; actives 1.6% (n = 230,000); active means well fitted inhibition curve with a large enough effect, not every such curve was filed as active; inconclusive means small, poorly fitted or top-dose-only effect, or another doubt; inactive means no such curve, though single readings can be large or run the other way;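 further: potency means the concentration at half of the fitted maximal effect; 0% = wells with enzyme and -100% = buffer wells without enzyme; nearly all actives have a fitted effect of over 50% in size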
# Sfp inh: qHTS Assay for Inhibitors of Bacillus subtilis Sfp phosphopantetheinyl transferase (PPTase); 4'-phosphopantetheinyl transferase ffp (Bacillus subtilis), Q9F4F7; Biochemical Sfp PPTase activity, qHTS; Potency, µM, for inactives: largest response in the series, negative = inhibition, most hits filed as inhibitors; actives 3.5% (n = 310,000); AID 1490, 2009;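 further: the enzyme is Sfp with the accession as filed and its product quenches rhodamine fluorescence; potency means the concentration at half of the fitted maximal effect; 0% = enzyme reaction without inhibitor and -100% = no enzyme wells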
#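 Compounds were incubated with enzyme (final 15 nM) for 15 min at room temperature before substrate addition started the reaction. Fluorescence at 525 nm excitation, 598 nm emission was recorded immediately and after 30 minutes.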
# * hit, by the source's call; u = inconclusive; x = not tested or not shown; ! = not active in a repeat; [ ] = dose if it differs, or a comment. Unless noted, the call rests on the fitted dose curve; in most records, active means well fitted curve in the direction sought with a large enough effect; inconclusive means small, poorly fitted or top-dose-only effect, or another doubt; inactive means no such curve, though single readings can be large; an effect the other way counts as inactive or inconclusive.
SMILES,G9a block,miR-21 act,ALDH1A1 inh,Lamin A splicing,JMJD2E inh,Sfp inh
CC(C)NCCCCOc1ccc(Br)cc1Cl,x,-27%,-10%,x,5%,u
CSC1=C(C#N)C(c2ccccc2)C(C(C)=O)=C(C)N1 (stereo not drawn),3%,0%,-2%,u,-15%,19%
CN(C)S(=O)(=O)c1cccc(NC(=O)CSc2cccc3cccnc23)c1,56µM*,u,x,x,x,-2%
CN(CCOc1ccc(Cl)c(Cl)c1)Cc1ccccc1,x,3%,x,x,x,1%
Nc1nc(NCc2ccco2)nc(NC2CCCCC2)c1[N+](=O)[O-],0%,-10%,x,x,1%,19%
COc1cc(CNc2ccc3c(c2)OCCO3)ccc1OCC(N)=O,1%,-15%,-7%,9%[46 µM],-10%,11%
CCOc1ccc(C(=O)c2ccc(O)c(O)c2O)cc1,x,x,9.5µM*,-7%,14µM*,50µM*
COc1ccccc1OCCNC(=O)CC(NC(C)=O)c1ccccc1 (stereo not drawn),79µM*,0%,x,x,x,12%
COc1cccc(-c2cncnc2NCCN2CCOCC2)c1,-3%[0.501 µM],x,-3%,u,x,-7%
CC1=C(C(=O)Nc2ccc(C)c(C)c2)C2(CCCCCC2)OC1=O,5%[59 µM],-6%,x,-1%[46 µM],x,x
Cc1ccc(CN(C)C(=O)C2CCCN2C(=O)c2cccs2)o1 (stereo not drawn),45µM*,-2%,u,6%,3%,35µM*
Clc1cccc(CSc2nnc(-c3cccnc3)n2Cc2ccco2)c1,u,-1%,-4%,3%,12%,50µM*
N#CC1=C(N)SC2(CCCCC2)SC1c1ccccc1 (stereo not drawn),7.9µM*,-28%,25µM*,7%,-8%,10µM*
CCn1cc(S(=O)(=O)c2cc(C)cc(C)c2)c(=O)c2cc(F)c(N3CCCC3)cc21,-20%[59 µM],-9%,x,u,x,x
O=C(CC1C(=O)OCC2CCCCN21)Nc1ccccc1C(F)(F)F (stereo not drawn),45µM*,-2%,u,u,u,-89%
CNS(=O)(=O)c1ccc(NC(=S)Nc2ccc3c(c2)OCO3)cc1,x,-36%,5µM*,x,2%,45µM*
COc1ccc(N2CCN(C(=O)Cc3nn(C)c(=O)c4ccccc34)CC2)cc1,35µM*,5%,-5%,u,0%,-4%
CC1Sc2ccc(C(=O)O)cc2NC1=O (stereo not drawn),-42%,-1%,3%,-6%,-1%,3%
COc1ccc(CCN2CC(C(=O)NCCc3ccc(C(F)(F)F)cc3)CCC2=O)cc1 (stereo not drawn),18%,6%,x,x,x,16%
CCOC(=O)c1c(NC(=O)C2=C(C)NC(=S)NC2c2ccc(F)cc2)sc(C)c1C (stereo not drawn),22%[59 µM],23%,14µM*,u,u,-11%
CCN1CCN(c2cc(C)c3cc(NC(=S)N4CCOCC4)ccc3n2)CC1,40µM*,12%,u,x,u,7%
COc1ccc(OC)c(C2CC(=O)N(c3cccc(C)c3)C3=C2C(=O)OC3)c1 (stereo not drawn),7%[59 µM],-9%,x,x,x,x
CCc1ccc(-n2c(C)cc(/C=N/NC(=O)OC)c2C)cc1,3%[59 µM],-9%,u,u,10µM*,-20%
O=C(C[n+]1cc(Br)cc2ccccc21)c1ccc(Cl)cc1,50µM*,-4%,x,x,x,-7%
O=C(OCN1C(=O)c2ccccc2C1=O)c1cc(S(=O)(=O)N2CCOCC2)ccc1F,-42%,x,x,x,x,x
SMILES,G9a block,miR-21 act,ALDH1A1 inh,Lamin A splicing,JMJD2E inh,Sfp inh
CCc1cc2c3c(c1)C(C)CC(C)(C)N3C(=O)/C2=C1\SC(=O)NC1=O (stereo not drawn),25µM*,0%,x,x,2%,6%
COc1cc(/C=C2\SC(=Nc3ccccc3)NC2=O)cc(Cl)c1O,45µM*,-30%,x,x,x,-10%
COc1ccccc1-c1nc(SCC(=O)Nc2cc(C)on2)c2c(=O)n(C)c(=O)n(C)c2n1,18%,0%,x,x,x,12%
CNc1cc([N+](=O)[O-])ccc1N/C=C/C(=O)c1ccc2c(c1)OCO2,40%[59 µM],-35%,13µM*,u,3%,u
CCOc1cc(CN2CCN(c3ccc(C(C)=O)cc3)CC2)ccc1OC,32µM*,3%,18µM*,-4%,-113%,79µM*
COc1cc(/C=N\NC(=O)c2cccnc2)ccc1OC(=O)c1ccccc1Cl,51%,2%,x,x,x,0%
CC1OC(OCC2OC(Oc3c(-c4ccc(O)cc4)oc4cc(O)cc(O)c4c3=O)C(O)C(O)C2O)C(O)C(O)C1O (stereo not drawn),x,1%,1%,x,0%,11%
Cc1cccc(N=C/C(C(=O)C(F)(F)F)=C(\O)c2ccco2)c1,44%[59 µM],-5%,-1%,-18%,-7%,8%
COc1ccc(-c2c(C#N)c(C)nc3c2C(=O)c2ccccc2-3)cc1,16%[0.501 µM],-1%,-3%,-3%[0.0737 µM],4%,-9%
C=CCn1c(SCC(=O)NCC2CCCO2)nc2scc(-c3ccc(OC)cc3)c2c1=O (stereo not drawn),68%,16%,x,x,x,-17%
CCOC(=O)CNC(=O)CSc1nnc(-c2ccco2)n1Cc1ccco1,28µM*,1%,u,6%,u,-8%
COc1ccc(C(=O)OCc2c(C)noc2C)cc1,20%,0%,u,-16%[46 µM],-6%,11%
COc1ccc2c(c1)sc(=N)n2C,20µM*,25%,20µM*,x,-26%,2%
CC(=O)/C(C#N)=C1\NC(=O)C(Cc2ccccc2)S1 (stereo not drawn),8%[0.0925 µM],24%,-15%,u,u,13%
CN1CCN(CCCN2c3ccccc3Sc3ccc(S(=O)(=O)N(C)C)cc32)CC1,10µM*,x,-9%[20.9 µM],u,-3%[25.5 µM],15%
Cc1ccc(NCc2nnc(SCC(=O)c3ccccc3)n2Cc2ccco2)c(C)c1,u,-13%,10µM*,-1%,1%,-13%
CN(NC1CC(=O)N(c2ccccc2)C1=O)c1ccccc1 (stereo not drawn),u,-36%,u,-13%,-7%,45µM*
O=C(CSc1ccc2c(c1)OCCO2)Nc1ccc(Br)cc1,14%,5%,7.1µM*,u,u,0%
O=C(NCCNc1ccc([N+](=O)[O-])cc1)c1cccs1,-10%[59 µM],2%,x,x,x,16%
COc1nc(OC)nc(N2CCC(C(=O)Nc3cccc4c3CCCC4)CC2)n1,26%[0.501 µM],-6%,6%,14%[0.0737 µM],0%,3%
COc1ccc(CNC(=S)NCc2ccc(OC)cc2)cc1,-32%,-8%,20µM*,-6%[1.84 µM],-3%,19%
O=C(N/C=C/c1ccco1)NCc1ccccc1,25µM*,0%,22µM*,-2%[9.22 µM],u,-28%
Cc1ccc2c(c1)N(C(=O)Nc1cccc(C)c1C)CCO2,-19%[59 µM],0%,x,5%[46 µM],x,x
